PMC7862700, “An all-to-all approach to the identification of sequence-specific readers for epigenetic DNA modifications on cytosine”

Columns and labels:
Experiment in all cases: DAPPL (digital affinity profiling via proximity ligation, sequencing); 10 mM Tris-HCl pH 7.5, 50 mM NaCl, 1 mM DTT, 4% glycerol, room temperature, 30 min; GST-TFs on glutathione beads, 16-mer random dsDNA library, 0.1% formaldehyde crosslink after washing; high values mean tight binding
FEV = target: T1, FEV (Homo sapiens, UniProt Q99581 1-238); details: protein: recombinant; tags: N-terminal GST; dsDNA, one strand shown
T1 sequence: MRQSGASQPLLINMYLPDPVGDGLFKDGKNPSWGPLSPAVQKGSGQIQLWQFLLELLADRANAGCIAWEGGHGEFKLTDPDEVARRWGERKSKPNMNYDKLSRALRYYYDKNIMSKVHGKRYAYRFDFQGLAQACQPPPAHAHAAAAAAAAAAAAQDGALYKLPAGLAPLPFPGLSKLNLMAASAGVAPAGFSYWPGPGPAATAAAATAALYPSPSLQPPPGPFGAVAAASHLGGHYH
Method in brief: (§1)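 Pools were built from human transcription factors expressed in yeast as GST fusions, captured on glutathione beads and DNA-barcoded, along with a tag-only sample. Incubation with 200 nmole of a 16-mer random double-stranded DNA library lasted 30 min at room temperature in Tris/NaCl/DTT/glycerol buffer, and was followed by washing, 0.1% formaldehyde crosslinking, proximity ligation, PCR amplification and Illumina NextSeq500 sequencing. Binding signal is the quotient of each hexamer's read frequency for a factor and its frequency for the tag-only sample.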

ETV5 = ETV5 (Homo sapiens, UniProt P41161 1-510); details: protein: recombinant; tags: N-terminal GST; dsDNA, one strand shown
Chain of ETV5 (P41161 whole entry): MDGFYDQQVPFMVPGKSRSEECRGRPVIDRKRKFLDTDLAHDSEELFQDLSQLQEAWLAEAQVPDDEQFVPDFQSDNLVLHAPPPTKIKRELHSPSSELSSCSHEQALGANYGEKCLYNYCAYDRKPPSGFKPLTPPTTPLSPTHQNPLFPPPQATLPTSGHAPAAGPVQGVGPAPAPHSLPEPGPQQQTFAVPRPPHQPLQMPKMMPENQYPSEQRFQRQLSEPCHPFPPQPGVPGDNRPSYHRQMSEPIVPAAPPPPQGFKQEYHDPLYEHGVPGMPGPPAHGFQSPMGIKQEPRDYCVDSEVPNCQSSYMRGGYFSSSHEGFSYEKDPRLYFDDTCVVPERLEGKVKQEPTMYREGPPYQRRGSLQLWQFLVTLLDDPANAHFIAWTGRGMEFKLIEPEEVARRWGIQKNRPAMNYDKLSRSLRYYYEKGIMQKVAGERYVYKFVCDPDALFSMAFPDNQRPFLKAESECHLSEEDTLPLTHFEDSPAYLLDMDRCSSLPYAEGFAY
Method in brief: as §1

HSF1 = HSF1 (Homo sapiens, UniProt Q00613 1-529); details: protein: recombinant; tags: N-terminal GST; chain copies: 3; dsDNA, one strand shown
Chain of HSF1 (Q00613 whole entry): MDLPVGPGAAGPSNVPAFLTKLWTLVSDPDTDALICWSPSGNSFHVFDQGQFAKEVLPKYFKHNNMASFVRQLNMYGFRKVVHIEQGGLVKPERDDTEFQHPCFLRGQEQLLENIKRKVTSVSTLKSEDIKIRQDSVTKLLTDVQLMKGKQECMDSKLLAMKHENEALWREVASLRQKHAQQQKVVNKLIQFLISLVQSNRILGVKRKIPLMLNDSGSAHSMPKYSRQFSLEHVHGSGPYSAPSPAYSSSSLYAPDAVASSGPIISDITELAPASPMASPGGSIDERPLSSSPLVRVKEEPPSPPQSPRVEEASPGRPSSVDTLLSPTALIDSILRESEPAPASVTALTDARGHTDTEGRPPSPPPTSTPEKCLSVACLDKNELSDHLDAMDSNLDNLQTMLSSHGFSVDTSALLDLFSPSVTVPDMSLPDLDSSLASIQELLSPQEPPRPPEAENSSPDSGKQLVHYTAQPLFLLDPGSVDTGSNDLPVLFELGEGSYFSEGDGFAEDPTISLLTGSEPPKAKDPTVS
Method in brief: as §1

SPIC = target: T2, SPIC (Homo sapiens, UniProt Q8N5J4 1-248); details: protein: recombinant; tags: N-terminal GST; dsDNA, one strand shown
T2 sequence: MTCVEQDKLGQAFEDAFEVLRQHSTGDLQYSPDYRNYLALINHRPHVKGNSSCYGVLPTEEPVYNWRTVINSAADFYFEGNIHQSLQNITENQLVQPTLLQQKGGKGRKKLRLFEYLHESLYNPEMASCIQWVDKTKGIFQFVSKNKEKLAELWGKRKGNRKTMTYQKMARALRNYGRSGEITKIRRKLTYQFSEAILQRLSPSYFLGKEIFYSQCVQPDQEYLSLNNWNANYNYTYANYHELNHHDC
Method in brief: as §1

ELF4 = ELF4 (Homo sapiens, UniProt Q99607 1-663); details: protein: recombinant; tags: N-terminal GST; dsDNA, one strand shown
Chain of ELF4 (Q99607 whole entry): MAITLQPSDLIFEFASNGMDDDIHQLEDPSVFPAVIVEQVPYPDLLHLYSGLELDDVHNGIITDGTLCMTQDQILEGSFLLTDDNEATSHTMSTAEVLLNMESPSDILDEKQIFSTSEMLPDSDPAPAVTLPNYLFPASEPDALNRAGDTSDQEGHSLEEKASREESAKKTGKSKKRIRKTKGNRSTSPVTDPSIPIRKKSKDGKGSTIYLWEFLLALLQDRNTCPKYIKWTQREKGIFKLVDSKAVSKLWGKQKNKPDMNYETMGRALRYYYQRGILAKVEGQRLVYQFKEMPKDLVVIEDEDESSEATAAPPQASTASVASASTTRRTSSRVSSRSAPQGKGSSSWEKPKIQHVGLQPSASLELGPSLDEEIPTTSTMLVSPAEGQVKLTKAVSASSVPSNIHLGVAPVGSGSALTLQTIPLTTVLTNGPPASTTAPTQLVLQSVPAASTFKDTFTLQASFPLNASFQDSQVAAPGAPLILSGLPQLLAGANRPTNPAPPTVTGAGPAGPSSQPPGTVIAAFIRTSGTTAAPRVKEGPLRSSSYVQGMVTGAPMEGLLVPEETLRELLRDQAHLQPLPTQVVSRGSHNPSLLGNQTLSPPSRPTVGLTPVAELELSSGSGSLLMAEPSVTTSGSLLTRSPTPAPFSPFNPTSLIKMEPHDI
Method in brief: as §1

ELK4 = target: T3, ELK4 (Homo sapiens, UniProt P28324-2 1-405); details: protein: recombinant; tags: N-terminal GST; dsDNA, one strand shown
T3 sequence: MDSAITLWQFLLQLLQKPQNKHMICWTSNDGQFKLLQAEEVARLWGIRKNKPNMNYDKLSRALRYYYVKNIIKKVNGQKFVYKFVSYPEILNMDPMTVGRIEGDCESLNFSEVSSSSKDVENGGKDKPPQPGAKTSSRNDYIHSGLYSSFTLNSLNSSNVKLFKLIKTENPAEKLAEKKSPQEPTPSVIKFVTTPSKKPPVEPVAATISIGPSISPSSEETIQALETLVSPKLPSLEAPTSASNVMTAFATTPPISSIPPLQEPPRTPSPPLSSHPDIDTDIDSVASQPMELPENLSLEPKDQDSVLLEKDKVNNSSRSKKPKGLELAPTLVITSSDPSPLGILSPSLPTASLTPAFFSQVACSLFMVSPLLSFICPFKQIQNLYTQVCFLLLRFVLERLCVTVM
Method in brief: as §1

ETV2 = target: T4, ETV2 (Homo sapiens, UniProt O00321 1-342); details: protein: recombinant; tags: N-terminal GST; dsDNA, one strand shown
T4 sequence: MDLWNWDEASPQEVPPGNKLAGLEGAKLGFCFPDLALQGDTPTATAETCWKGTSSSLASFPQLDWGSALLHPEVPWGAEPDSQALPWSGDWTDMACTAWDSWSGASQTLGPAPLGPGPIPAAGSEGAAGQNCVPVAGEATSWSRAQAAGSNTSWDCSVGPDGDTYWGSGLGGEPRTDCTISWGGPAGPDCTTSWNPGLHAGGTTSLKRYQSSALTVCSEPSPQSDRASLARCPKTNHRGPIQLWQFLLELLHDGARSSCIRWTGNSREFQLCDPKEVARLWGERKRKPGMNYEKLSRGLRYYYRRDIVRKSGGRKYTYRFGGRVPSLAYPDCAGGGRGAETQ
Method in brief: as §1

ELF3 = target: T5, ELF3 (Homo sapiens, UniProt P78545 1-371); details: protein: recombinant; tags: N-terminal GST; dsDNA, one strand shown
T5 sequence: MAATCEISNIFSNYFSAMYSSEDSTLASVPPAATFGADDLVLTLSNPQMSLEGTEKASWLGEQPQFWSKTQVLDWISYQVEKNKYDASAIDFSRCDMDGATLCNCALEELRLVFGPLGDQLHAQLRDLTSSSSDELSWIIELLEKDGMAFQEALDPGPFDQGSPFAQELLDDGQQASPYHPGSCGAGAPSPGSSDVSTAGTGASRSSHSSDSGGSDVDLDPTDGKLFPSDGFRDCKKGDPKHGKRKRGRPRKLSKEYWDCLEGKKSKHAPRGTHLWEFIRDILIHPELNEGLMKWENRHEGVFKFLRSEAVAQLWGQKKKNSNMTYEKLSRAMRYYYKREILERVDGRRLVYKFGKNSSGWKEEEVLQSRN
Method in brief: as §1

CRX = CRX (Homo sapiens, UniProt O43186 1-299); details: protein: recombinant; tags: N-terminal GST; dsDNA, one strand shown
Chain of CRX (O43186 whole entry): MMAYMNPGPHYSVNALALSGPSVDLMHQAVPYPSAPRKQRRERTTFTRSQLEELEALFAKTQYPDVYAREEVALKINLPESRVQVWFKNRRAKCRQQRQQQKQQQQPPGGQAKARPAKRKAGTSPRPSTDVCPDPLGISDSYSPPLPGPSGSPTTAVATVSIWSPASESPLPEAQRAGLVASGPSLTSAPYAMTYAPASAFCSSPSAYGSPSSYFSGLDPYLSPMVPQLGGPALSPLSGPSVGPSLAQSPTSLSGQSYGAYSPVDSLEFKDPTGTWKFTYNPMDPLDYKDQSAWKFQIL
Method in brief: as §1

ETV1 = ETV1 (Homo sapiens, UniProt P50549 1-477); details: protein: recombinant; tags: N-terminal GST; dsDNA, one strand shown
Chain of ETV1 (P50549 whole entry): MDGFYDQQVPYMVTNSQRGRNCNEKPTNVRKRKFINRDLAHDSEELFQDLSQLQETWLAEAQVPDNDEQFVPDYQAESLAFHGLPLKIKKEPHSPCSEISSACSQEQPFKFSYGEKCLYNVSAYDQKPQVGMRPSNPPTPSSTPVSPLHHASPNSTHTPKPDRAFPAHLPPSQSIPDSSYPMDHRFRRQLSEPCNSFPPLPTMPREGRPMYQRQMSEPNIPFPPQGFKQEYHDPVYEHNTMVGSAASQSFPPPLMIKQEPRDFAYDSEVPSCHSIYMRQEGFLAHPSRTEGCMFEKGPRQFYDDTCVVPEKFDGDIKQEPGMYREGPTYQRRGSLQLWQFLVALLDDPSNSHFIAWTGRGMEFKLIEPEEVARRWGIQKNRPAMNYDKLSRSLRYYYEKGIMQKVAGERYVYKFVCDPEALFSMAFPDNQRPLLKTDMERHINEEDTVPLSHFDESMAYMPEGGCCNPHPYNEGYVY
Method in brief: as §1

For TAAACC, the binding signal (FEV) was 1.29 fold enrichment (6-mer frequency, TF over GST control), the binding signal (ETV5) was 1.23 fold enrichment (6-mer frequency, TF over GST control) and the binding signal (HSF1) was 1.46 fold enrichment (6-mer frequency, TF over GST control). The binding signal (SPIC) was 1.13 fold enrichment (6-mer frequency, TF over GST control), the binding signal (ELF4) was 1.19 fold enrichment (6-mer frequency, TF over GST control) and the binding signal (ELK4) was 1.32 fold enrichment (6-mer frequency, TF over GST control). The binding signal (ETV2) was 1.27 fold enrichment (6-mer frequency, TF over GST control), the binding signal (ELF3) was 1.35 fold enrichment (6-mer frequency, TF over GST control) and the binding signal (CRX) was 2.11 fold enrichment (6-mer frequency, TF over GST control). The binding signal (ETV1) was 1.23 fold enrichment (6-mer frequency, TF over GST control).
